MCF10A rerep: inducers of DNA re-replication in MCF 10A breast cells; AID 624296; Potency, µM (titrated, usually from 46.1 µM), inactives show at the highest dose activity, positive = re-replication, most hits filed as activators; MCF 10A DNA re-replication, Hoechst nuclear intensity, 48 h; 350,000 compounds, 2.9% hits; also: % of control where 0% means no effect; nearly all actives have a fitted effect of over 50% in size
KB-V1 cytotox: kills drug-selected multidrug resistant KB-V1 cells | KB-V1 MDR cells viability, CellTiter-Glo, 72 h | Potency, µM (series often up to 46.1 µM), hits mostly cytotoxic | 400,000 compounds, 3.4% hits | AID 1347076; also: % is scaled to controls: 0 for no effect and ±100 for the full control effect; nearly all actives have a fitted effect of over 60% in size
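Potencies derive from concentration-effect curves fitted to normalized luminescence (CellTiter-Glo) of KB-V1 cells treated for 72 h at 37 degrees C in phenol-red-free DMEM containing 10% FBS.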
PINK1 modulator: changes PINK1 expression. PINK1 immunofluorescence, high-content cytometry, 24 h. Potency, µM (top dose mostly 76.6 µM), for the others: at the top dose activation (PINK1 increase), most hits filed as activators. 410,000 compounds, 0.2% hits; active = well fitted activation curve with a large enough effect; inconclusive = small, poorly fitted or top-dose-only effect; cell line not stated here; also: % of control where 0% means no effect; nearly all actives have a fitted effect of over 65% in size
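Decision-based qHTS: stable cells, 24 h exposure to five compound concentrations, CCCP as control. Fixed cells stained for PINK1 plus nuclear, mitochondrial and cell markers, cytometer read.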
KB-3-1 cytotox: KB-3-1 parental cell cytotoxicity | Potency, µM (highest dose often 46.1 µM), hits mostly cytotoxic | 400,000 compounds, 1.4% hits | KB-3-1 viability, CellTiter-Glo ATP luminescence, 72 h; also: % is scaled to controls: 0 for no effect and ±100 for the full control effect; nearly all actives have a fitted effect of over 60% in size
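Parental KB-3-1 adenocarcinoma cells in phenol-red-free DMEM with 10% FBS were pin-treated with compounds at several concentrations, incubated 72 h at 37 °C, and viability read by CellTiter-Glo luminescence; concentration-effect curves were fitted after normalization.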
SW480 rereplic: induces DNA re-replication in SW480 colon adenocarcinoma cells. AID 624297. Potency, µM (series often up to 46.1 µM), for the others: at the top dose re-replication activation, hits mostly activators. SW480 DNA re-replication, Hoechst DNA content imaging, 48 h. 340,000 compounds, 1.8% hits; also: % of control where 0% means no effect; nearly all actives have a fitted effect of over 55% in size
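250 cells/well; 23 nL cpd via pin tool; 48 hr, 37 C, 5% CO2; Hoechst 40 min; imager read of total nuclear intensity, ex 405/em 500-530 nm.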
12-LOX inh: ALOX12 (human) lipoxygenase inhibition | purified 12hLO, xylenol orange hydroperoxide absorbance | Potency, µM (titrated, usually from 108 µM), for inactives: at the top dose activity change, negative = inhibition, most hits filed as inhibitors | 580,000 compounds, 1.1% hits | P18054 | AID 1671190; also: % is scaled to controls: 0 for no effect and ±100 for the full control effect
Target sequence (P18054 whole entry, looked up): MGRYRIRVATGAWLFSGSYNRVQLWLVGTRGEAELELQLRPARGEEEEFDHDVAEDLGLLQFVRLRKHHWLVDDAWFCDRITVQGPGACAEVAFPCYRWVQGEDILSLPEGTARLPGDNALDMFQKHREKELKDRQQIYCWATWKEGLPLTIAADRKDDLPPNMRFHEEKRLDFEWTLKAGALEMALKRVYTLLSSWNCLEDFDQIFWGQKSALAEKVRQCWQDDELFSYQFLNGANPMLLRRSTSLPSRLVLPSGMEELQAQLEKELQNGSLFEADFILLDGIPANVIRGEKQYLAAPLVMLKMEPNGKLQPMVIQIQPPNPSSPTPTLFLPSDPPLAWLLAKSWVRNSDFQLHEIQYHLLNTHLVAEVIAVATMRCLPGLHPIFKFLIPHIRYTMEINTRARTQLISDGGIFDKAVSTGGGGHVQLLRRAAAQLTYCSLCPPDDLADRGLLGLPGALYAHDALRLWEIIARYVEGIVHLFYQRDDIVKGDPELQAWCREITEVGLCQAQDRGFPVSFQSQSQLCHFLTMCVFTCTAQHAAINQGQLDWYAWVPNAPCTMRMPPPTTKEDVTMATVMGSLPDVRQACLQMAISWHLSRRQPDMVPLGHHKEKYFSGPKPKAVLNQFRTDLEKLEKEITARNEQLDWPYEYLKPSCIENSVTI
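Hydroperoxide product was detected by ferrous iron/xylenol orange as the 573 to 405 nm absorbance ratio. Arachidonic acid at 40 uM (final) was turned over for 30 min at room temperature by 150 nM human 12hLO, pH 7.0 Hepes buffer, after 15 min compound preincubation.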
An asterisk follows results filed as active; i = inactive; ? = inconclusive; . = no result given; [ ] = another dose, or the depositor's remark. Hits are enriched below; roughly 5.8% of the tested compounds scored in any of these assays. Unless noted, calls follow the shape of the dose curve; as a rule, active = well fitted curve in the direction sought with a large enough effect; inconclusive = small, poorly fitted or top-dose-only effect, or another doubt; inactive = no such curve, though single readings can be large; an effect the other way counts as inactive or inconclusive. Potency is read from the fitted curve at half-maximal effect.

SMILES	MCF10A rerep	KB-V1 cytotox	PINK1 modulator	KB-3-1 cytotox	SW480 rereplic	12-LOX inh
COc1ccc2oc(=O)c(-c3csc(Nc4ccc(O)cc4)n3)cc2c1	4.1µM*	?	8%	?	?	?
O=C(O)c1ccc(-c2nc3ccccc3[nH]2)cc1	11%	i	-1%	i	4%	-11%
COCCNS(=O)(=O)c1cc(OC)c(C)cc1C	?	?	2%	i	-44%	-11%
COc1ccc(OC)c(NC(=O)COC(=O)c2c3c(nc4ccccc24)CCCC3)c1	?	26µM*	-17%[38.3 µM]	26µM*	1%	-17%
CC1CCCC(C(=O)O)N1 (stereo unspecified)	.	.	.	.	.	-35%
O=C(N/N=C/C=C\c1ccccc1)c1cnccn1	0%	i	1%	i	0%	2%
O=C(Nc1cccc(O)c1)c1cc(=O)[nH]c2ccccc12	.	.	.	.	.	-11%
O=C(NCc1ccccc1)c1cc(=O)nc2sc(-c3ccccc3)nn12	11%	13µM*	1%	?	0%	-31%
CC(C(=O)NC1CCN(Cc2ccccc2)CC1)N1Cc2ccccc2C1=O (stereo unspecified)	.	.	.	.	.	-25%
COc1ccc(-c2cc(C(=O)NC3CCN(C(C)C)CC3)c3ccccc3n2)cc1OC	.	.	.	.	.	-29%
CCOC(=O)N1CCN(CC(=O)Nc2c(C(=O)OC)[nH]c3ccc(Cl)cc23)CC1	29%	2.3µM*	2%	16µM*	2%	-28%
CC(=O)Nc1ccc(NC(=O)Cn2cnc3c(cnn3C(C)(C)C)c2=O)cc1	?	i	-1%	i	-3%	128%
COc1ccc(CCN2C(=O)c3cccc4c(C(=O)N5CCCCC5)ccc(c34)C2=O)cc1OC	?	2.9µM*	1%	i	-1%	-8%
CC1CCCN(c2nc(NCc3ccco3)nc(N)c2[N+](=O)[O-])C1 (stereo unspecified)	23%	15µM*	0%	i	.	-28%
Cc1ccc(Oc2ccccc2NC(=O)Cc2nn(C)c(=O)c3ccccc23)cc1	.	.	.	.	.	-8%
Cc1ccc(-c2c[n+](Cc3cccc(Cl)c3)c3n2CCC3)cc1	9%	i	2%	8.2µM*	-5%	?
CC1(C)C(=O)Nc2ccccc2N1C(=O)Cn1ncc(Cl)c(Cl)c1=O	?	i	?	?	9.2µM*	8%
Nc1nc(SCc2ccccc2)cc(SCc2ccccc2)n1	8.2µM*	i	7%	i	8%	4%
CCOC(=O)c1[nH]c(C)c(C(=O)OC(C)C(=O)Nc2ncc(Cl)cc2Cl)c1C (stereo unspecified)	?	13µM*	6%	?	-1%[9.22 µM]	-4%
COCCCn1c(=O)/c(=C\c2ccccc2OC(F)F)s/c1=C(/C#N)C(N)=O	?	i	35µM*	i	?	-2%
COc1ccccc1C(=O)NC1(C(F)(F)F)NC(=O)N(CCc2ccccc2)C1=O (stereo unspecified)	.	?	-1%	i	.	0%
CCN(CC)C(=O)CSc1nc2ccccc2c(=O)n1-c1cccc(OC)c1	3%	i	7%	i	1%	0%
Cc1ccccc1C(=O)NC(C)c1ccc2c(c1)OCO2 (stereo unspecified)	.	.	.	.	.	-42%
CN1CCN(C(=O)Cn2c(=O)c3c(ncn3Cc3ccccc3)n(Cc3ccccc3)c2=O)CC1	.	.	.	.	.	-14%
COc1ccc2c(C(=O)NCc3ccc4c(c3)OCO4)c(-c3ccc(S(C)(=O)=O)cc3)sc2c1	118%	i	3%	i	3.7µM*	-24%
SMILES	MCF10A rerep	KB-V1 cytotox	PINK1 modulator	KB-3-1 cytotox	SW480 rereplic	12-LOX inh
COc1ccc(N2CCN(C(=O)C3CCC(Cn4c(=S)[nH]c5ccccc5c4=O)CC3)CC2)cc1 (stereo unspecified)	18%	2.9µM*	-3%[38.3 µM]	18µM*	?	-2%
Cc1ccc(CNC(=O)c2cc(C)nn2-c2ccccc2)cc1	-14%	i	0%	?	-18%	12%
Cc1cc(C)n2nc(/C(C#N)=C/c3ccccn3)c(C#N)c2n1	6.5µM*	i	16%	i	3.3µM*	?
CN=c1scc(C)n1/N=C/c1cc(Br)c(O)c(Br)c1	?	i	1%	i	-2%	0%
Cc1cc(C)nc(/N=C2\NC(=O)CN2c2cc(Cl)cc(Cl)c2)n1	.	.	.	.	.	5%
CC(C)c1noc(CCC(=O)NC(C)c2ccccn2)n1 (stereo unspecified)	.	.	.	.	.	32%
CC(C)[C@@H](NC(=O)OC(C)(C)C)c1cc(C(=O)c2c(-c3ccccc3)[nH]c3ccccc23)c(N)s1	.	23µM*	.	?	.	?
CCOC(=O)c1ccc(N2CCCCC2)c(NS(=O)(=O)c2ccc(C)cc2)c1	21µM*	?	2%	?	?	103%
CCCc1c(C(=O)N/N=C(\C)c2ccccn2)nnn1-c1nonc1N	.	?	0%	5.8µM*	.	-16%
O=C(c1ccc(F)c(F)c1)c1cc2cc(Br)ccc2o1	.	.	.	.	.	-10%
CCCNC(=O)C(C)NC(=O)C1CCN(c2nc3ccccc3o2)CC1 (stereo unspecified)	.	.	.	.	.	55%
Cc1ccc(C(=O)Nc2cc3c(cc2SCc2ccco2)n(C)c(=O)n3C)cc1	.	.	.	.	.	7.9µM*
COC(=O)c1ccc2cc(C(=O)O)ccc2c1	.	.	.	.	.	58%
Cc1ccc(C)c(/C=C/C(=O)c2cccc(O)c2)c1	.	.	.	.	.	-19%
Cc1sc2nc(SCc3ccccc3)n(Cc3ccco3)c(=O)c2c1C	9.2µM*	i	?	i	6%	2%
O=C(NCCC1CCCO1)c1cc(-c2ccncc2)nc2ccccc12 (stereo unspecified)	.	.	.	.	.	10%
O=C(Nc1cccc(C(F)(F)F)c1)c1cccc(NC(=O)c2cc(=O)c3ccccc3o2)c1	.	.	.	.	.	-22%
Cn1c(=O)c2c(nc(CN3CCN(c4ccccc4)CC3)n2Cc2ccccc2Cl)n(C)c1=O	?	8.2µM*	12%[38.3 µM]	?	?	-21%
CCN1CCN(c2oc(-c3cccc(Cl)c3)nc2C#N)CC1	.	.	.	.	.	-29%
O=C(COc1cc(F)ccc1[N+](=O)[O-])Nc1ccc2c(c1)CCC2	.	.	.	.	.	15%

From PubChem BioAssay
